The list is not random: actives were taken first. Their share in the collection is about 8.1%.
KB-3-1 tox: KB-3-1 parental cell cytotoxicity; 400,000 compounds, 1.4% hits; Potency, µM (series often up to 46.1 µM), actives largely listed as cytotoxic; AID 1347075; KB-3-1 viability, CellTiter-Glo ATP luminescence, 72 h; also: % is scaled to controls: 0 for no effect and ±100 for the full control effect; nearly all actives have a fitted effect of over 60% in size
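Parental KB-3-1 viability, qHTS format: 72 h compound exposure, 37 °C; CellTiter-Glo; media-only wells and DMSO plates as controls; concentration-effect fits on corrected data.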
MCF10A rereplic: inducers of DNA re-replication in MCF 10A breast cells; Potency, µM (highest dose often 46.1 µM), for the others: top-dose activity, positive = re-replication, usual class: activators; AID 624296; 350,000 compounds, 2.9% hits; MCF 10A DNA re-replication, Hoechst nuclear intensity, 48 h; also: % of control where 0% means no effect; nearly all actives have a fitted effect of over 50% in size
SW480 rerep: DNA re-replication induction in SW480 cells. Potency, µM (series often up to 46.1 µM), for the others: at the highest dose re-replication activation, usual class: activators. SW480 DNA re-replication, Hoechst DNA content imaging, 48 h. 340,000 compounds, 1.8% hits; also: % of control where 0% means no effect; nearly all actives have a fitted effect of over 55% in size
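Per well, 250 cells were exposed to pinned compound for 48 hr. Nuclear DNA was visualised with Hoechst (40 min, 37 C) and total object intensity recorded by fluorescence scanning.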
KB-V1 MDR tox: KB-V1 MDR subline cytotoxicity. 400,000 compounds, 3.4% hits. Potency, µM (highest dose often 46.1 µM), usual class: cytotoxic. KB-V1 MDR cells viability, CellTiter-Glo, 72 h. AID 1347076; also: % is scaled to controls: 0 for no effect and ±100 for the full control effect; nearly all actives have a fitted effect of over 60% in size
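Following 72 h at 37 degrees C with compound, KB-V1 cell viability was read by CellTiter-Glo luminescence, medium being phenol-red-free DMEM plus 10% FBS; concentration-response parameters came from normalized, curve-fitted qHTS data.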
ELG1 DNA repair: inhibitors of ELG1-dependent DNA repair in HEK293T cells | HEK293T ELG1-luciferase reporter, luminescence, 16 h; DNA damage induced by 5-fluorouridine | AID 504467 | 330,000 compounds, 2.3% hits | Potency, µM (highest dose often 46.1 µM), for inactives: at the highest dose activity change, negative = inhibition, hits mostly inhibitors; also: % is scaled to controls: 0 for no effect and ±100 for the full control effect; nearly all actives have a fitted effect of over 55% in size
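In this reporter screen, reduction of luminescence relative to DMSO vehicle indicated activity. Compounds and 5-fluorouridine were added together to 2,000 cells per well, incubated for 16 hr at 37 °C, then developed with ONE-Glo.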
Starred values were filed as active, the others as inactive; i = inactive; ? = inconclusive; . = not tested or not shown; [ ] = dose if it differs, or a comment. Calls follow the shape of the dose curve; as a rule, active = well fitted curve in the direction sought with a large enough effect; inconclusive = small, poorly fitted or top-dose-only effect, or another doubt; inactive = no such curve, though single readings can be large; an effect the other way counts as inactive or inconclusive. Potency is read from the fitted curve at half-maximal effect.

SMILES	KB-3-1 tox	MCF10A rereplic	SW480 rerep	KB-V1 MDR tox	ELG1 DNA repair
C=CCOc1ccccc1/C=C/C(=O)O	i	0%	-14%	i	5%
Cc1cc(O)c(-c2ccnc3cc(-c4ccccc4)nn23)cc1Cl	i	.	.	i	.
CCOC(=O)/C(=C/C=C/c1ccccc1)NC(=O)c1ccccc1	i	3%	0%	i	-13%
O=C(O)c1ccc(/C=N/Nc2nc3ccccc3[nH]2)cc1	i	4%	2%	i	16%
Cc1cc2c(cc1C)C(c1cccc(F)c1)CC(=O)N2 (stereo not drawn)	?	15%	?	?	-2%
O=C(NCc1ccc2c(c1)OCO2)c1cc(-c2ccccc2)c(N2CCOCC2)s1	i	11%	-5%	i	18µM*
O=[N+]([O-])c1c(Nc2cccc(O)c2)cc(Cl)c2nonc12	18µM*	?	?	?	-29%
Cc1c(Cl)c([N+](=O)[O-])nn1CCCC(=O)N1CCN(c2ccccc2)CC1	i	0%	-3%	i	-20%
C[C@H](NC(=O)OC(C)(C)C)c1nnc(SCc2ccc(Cl)cc2Cl)o1	?	.	.	18µM*	.
O=C(O)COc1ccccc1C(Nc1cccnc1)c1cc(Cl)c2cccnc2c1O (stereo not drawn)	i	9.2µM*	15%	i	1%
O=C(CSc1nc(-c2ccccc2)cc(C(F)(F)F)n1)NCc1cccs1	i	6.5µM*	2%	i	-1%
CCc1ccc(CN(C)C(=O)c2cc(COc3cccc(C(F)(F)F)c3)on2)nc1	i	9%	-9%	i	0%
O=C(NCC(c1ccco1)N1CCCC1)c1cccc(S(=O)(=O)Nc2ccc(F)cc2)c1 (stereo not drawn)	i	2%	-3%	i	0%
C/C(=N/NC(N)=S)c1cc2ccc(O)cc2oc1=O	i	18µM*	?	i	-11%
COCCCNC(=O)/C(C#N)=C1\N=C(NC(=O)c2cccs2)c2ccccc21	i	0%	-3%	i	-8%
O=C(CCN1CCCC1)Nc1ccc(Br)cc1	i	-3%	-3%	i	13%
COc1ccc2c(c1)CCc1c(C(=O)NCCCn3ccnc3)noc1-2	i	5%	-15%	i	-2%
COCC(C)N1C(=O)Cc2c1nc(N)c1c(N)nc(N3CCN(c4ccccc4F)CC3)c(C#N)c21 (stereo not drawn)	?	12µM*	?	?	21µM*
CCOC(=O)C1=C(COC(=O)/C=C/c2ccc(OC)cc2OC)NC(=O)NC1C (stereo not drawn)	i	2%	2%	6.5µM*	?
CCC1CCCCN1C(=O)CN1C(=O)c2ccccc2S1(=O)=O (stereo not drawn)	i	-2%	-714%	i	0%
COc1ccccc1N1CCN(/N=C\c2ccc(C)o2)CC1	i	-3%	-7%	i	?
Cc1ccc(NC(=O)COc2ncnc3c(Cl)cc(Cl)cc23)cc1[N+](=O)[O-]	i	14%	-53%	i	0%
O=[N+]([O-])c1ccc(N2CCN(c3ccccc3O)CC2)cc1	i	-1%	-4%	i	-5%
CCOC(=O)N1CC=C2C(C#N)=C(N)C(C#N)(C#N)[C@H](c3ccccc3OCC)[C@H]2C1	i	?	?	?	11%
O=C(Nc1ccc(Cl)cc1)Nc1nnc(CSCc2ccccc2Cl)s1	?	123%	3%	i	10µM*
O=C(NCCN1C(=O)S/C(=C/c2ccccc2)C1=O)C1CC(=O)N(Cc2ccccc2)C1 (stereo not drawn)	i	9%	4%	i	-16%
CCOC(=O)C1=C(C)NC(SCC(N)=O)=C(C#N)C1c1cccs1 (stereo not drawn)	?	-6%	3%	i	-12%
COc1ccc2[nH]c(=O)c(CNc3cccc(C)c3)cc2c1	?	9%	1%	5.8µM*	-4%
Cc1cc(NC(=O)Nc2ccc(F)c(Cl)c2)no1	i	12%	-1%	i	-27%

Compound activity deposited in PubChem BioAssay by National Center for Advancing Translational Sciences (NCATS).
